Laboratory results reported in PubChem BioAssay AID977630 (Broad Institute, 2014).
Fewer than 10 of roughly 1,600 compounds were called active. Inconclusive results (about 48%) are left out.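 Rule for the calls: active = Normal-ribosome green reporter loss at least double humanized-ribosome red reporter loss, with overall culture growth inhibition under a set limit; inconclusive = no clear call, values can overlap the other calls; inactive = the rest.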 Only a sample is shown. Potency and affinity values are given separately.

Assay: growth inhibition of wild-type GFP E. coli, H38-humanized RFP comparator, dose response, H38 mutant RFP vs wild-type GFP, cherry-pick (AID 977630);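 note: wild-type GFP strain mixed equally with humanized-ribosome H38 mutant expressing RFP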
Conditions: mixed culture, 24 h; series mostly up to 50 µM

outcome, inactive:
CCN(CC)CC(=O)Nc1sc2c(c1C(=O)c1ccccc1OC)CCC2, O=S(=O)(Cc1ccco1)Cc1nc(-c2ccc(Cl)cc2)cs1, Cc1ccccc1NS(=O)(=O)c1cc(C(=O)NCCC2=CCCCC2)ccc1C, Cc1c(CCOC(=O)C23CC4CC(CC(C4)C2)C3)sc[n+]1Cc1ccccc1, O=C(CSc1nnc(-c2ccccc2F)n1C1CC1)Nc1cccnc1Cl, CSc1ccc(CN(C)CC(=O)NC(C)c2ccccc2)cc1 (stereo not given), COc1cc[n+]([O-])cc1[N+](=O)[O-], COc1ccc(OC2C(=O)N(Cc3ccc4c(c3)OCO4)C2c2sccc2C)cc1 (stereo not given), COc1ccc(C(=O)C[n+]2ccc3c(c2)nc(-c2cc(OC)c(OC)cc2OC)n3C)cc1, c1coc(CSc2ncnc3c2oc2ccccc23)c1, COc1cccc(SCC(=O)N2CCN(c3ccccc3)CC2)c1, COc1ccc(C(=O)CSc2nc3ccccc3n2CC(=O)c2ccccc2)cc1, O=C(Nc1cscc1S(=O)(=O)c1ccccc1)c1ccccc1Cl, CC1Cc2ccccc2N1C(=O)CN1C(=O)NC(C)(CCc2ccccc2)C1=O (stereo not given), O=C(COC(=O)c1ccc(O)cc1)Nc1ccccc1, O=S(=O)(NC1c2cccc3cccc(c23)C1Sc1ncccn1)c1ccccc1 (stereo not given), O=[N+]([O-])c1ccc(/C=C/c2ccc3cccc([N+](=O)[O-])c3n2)cc1, Cc1cc(C(=O)Nc2ccc(Cl)cc2)c(C)n1Cc1cccs1, CCCCOc1ccc(-c2nnn(CCC(=O)N3CCOCC3)n2)cc1, Cc1ccnc(NS(=O)(=O)c2ccc(NC(=O)c3ccc4c(c3)OCCO4)cc2)n1, CN1N=C2c3ccccc3CCC2C1c1ccc(F)cc1 (stereo not given), COc1ccc(-c2nc(NC(C)=O)sc2-c2ccccc2)cc1, Nc1ccccc1Sc1c[nH]c2ccccc12, CCc1cccc(CC)c1NC(=O)Cn1c(-c2ccc(F)cc2)noc1=O, Cc1ccc(C)c(N2CCN(C(=O)CCS(=O)(=O)c3ccc4c(c3)oc(=O)n4C)CC2)c1, CCOC(=O)c1cc2nc(-c3ccccc3)cc(C)n2n1, O=C(NCc1ccccc1)C1C(=O)Nc2ccccc2C(=O)N1c1ccc2c(c1)OCCO2 (stereo not given), CSc1ccccc1NC(=O)CN(c1cccc(C)c1)S(C)(=O)=O, CC(OC(=O)COc1ccccc1)C(=O)NC1CCCC1 (stereo not given), O=S(=O)(c1ccc(Cl)cc1)N1CCN=C1SCc1cccc(Cl)c1, CCCN1C(=O)C(O)(c2c(C)[nH]c3ccccc23)c2ccccc21 (stereo not given), COc1ccc(CNC(=O)c2sc3nc4c(c(C(F)(F)F)c3c2N)CCC4)cc1OC, CN(Cc1ccc([N+](=O)[O-])cc1)c1ccccc1, Cc1ccc(NCC(=O)c2ccc(C)cc2)cc1, Cn1c(=O)c2c(-c3ccccc3)n(-c3cc([N+](=O)[O-])ccc3N)cc2n(C)c1=O, CC1(C(=O)NS(=O)(=O)c2cccc(C#N)c2)CCN1C(=O)C1(c2ccc(Cl)cc2)CCC1 (stereo not given), C[C@@H]1CN([C@@H](C)CO)C(=O)c2cccc(NC(=O)c3nc4ccccc4s3)c2O[C@@H]1CN(C)CC1CC1, Cc1nc(-c2ccc([N+](=O)[O-])cc2)c(-c2ccccc2)o1, O=C(CN1CCN(S(=O)(=O)c2ccc(Cl)cc2)CC1)Nc1ccc2c(c1)CCC2, CC(NC(=O)c1ccncc1)c1ccc(Cl)cc1Cl (stereo not given), O=C(Nc1ccn(Cc2ccc(Cl)cc2)n1)c1ccccc1, CCCOC(=O)c1ccc(NC(=O)c2nc3nc(C)cc(C)n3n2)cc1, C[C@@H]1CCCCO[C@H](CN(C)C(=O)CCCN(C)C)[C@H](C)CN([C@@H](C)CO)C(=O)c2cc(NC(=O)Nc3cccc4ccccc34)ccc2O1, CCOc1ccccc1C(=O)NCC(=O)OCCOc1cccc(Cl)c1, CCOC(=O)C(C)(C)n1nnc(-c2ccc([N+](=O)[O-])cc2)n1, O=c1c2ccccc2nc(SCc2ccccc2)n1CC1CCCO1 (stereo not given), Cc1ccc(N2C(=S)NC3c4cc(Cl)ccc4OC2(C)C3C(=O)N(C)C)cc1 (stereo not given), CC1(c2ccc3ccccc3c2)NC(=O)N(CC(=O)N2CCN(c3ccccc3O)CC2)C1=O (stereo not given), O=C(Nc1ccc(Br)cc1)c1cccnc1N1CCCCC1, CCc1ccc2nc(SCC(=O)Nc3ccccc3N3CCOCC3)c(C#N)cc2c1, CSc1nc2ccc(NS(=O)(=O)c3ccc([N+](=O)[O-])cc3)cc2s1, COc1ccc(C2CC(c3cccs3)=Nc3ccccc3S2)cc1 (stereo not given), Cc1ccccc1CSc1nnc(-c2ccccn2)n1C, CCOC(=O)c1c(C)[nH]c(C)c1S(=O)(=O)NCCN1CCN(c2ccccc2F)CC1, O=C(CSc1nnc(COc2cccc3cccnc23)o1)c1ccc(F)cc1, O=C(O)c1nn2c(C(F)(F)F)cc(-c3cccs3)nc2c1Cl, COc1ccc(CC(=O)Nc2cc(S(=O)(=O)Nc3ccc(OC)cc3)ccc2OC)cc1, COC(=O)c1cc(C)sc1NC(=O)CC1Nc2ccccc2NC1=O (stereo not given), COC(=O)c1sccc1NC(=O)CNC(=O)c1ccccc1, CCOC(=O)c1cccc(OS(=O)(=O)Cc2ccccc2)c1, CCOc1ccccc1N1CC(C(=O)Nc2cccc(S(=O)(=O)N3CCCCC3)c2)CC1=O (stereo not given), c1cc2cc(-c3c(-c4ccc5c(c4)OCO5)noc3-c3ccsc3)ccc2[nH]1, Cc1cc(C)cc(NC(=O)COC(=O)CC2CCCC2)c1, COc1cc(SC)ccc1C(=O)N(Cc1ccccc1)c1ccccn1, COC(=O)c1nc(-c2ccc(C)cc2)[nH]c1C(C)(C)C, O=C(O)CNC(=O)C(c1ccccc1)c1ccccc1, O=C(C[n+]1ccc(Cc2ccccc2)cc1)Nc1ccc([N+](=O)[O-])cc1Cl, CN(C)S(=O)(=O)c1cccc(NC(=O)c2ccc3c(c2)S(=O)(=O)N=C2CCCCCN23)c1, CC1Cc2cc(-c3csc(NC(=O)Cc4ccccc4)n3)ccc2N1S(C)(=O)=O (stereo not given), CCN=C1NN=C(c2ccc(C)cc2)CS1, COc1cc(CCN(C(=O)c2cc3ccccc3[nH]2)C(c2ccccn2)c2nc3ccccc3[nH]2)cc(OC)c1 (stereo not given), NS(=O)(=O)c1ccc(CCNC(=O)CCCCCNc2nc(=S)[nH]c3ccccc23)cc1, CC(C)(C)S(=O)(=O)Cc1nc(-c2ccc(Cl)c(Cl)c2)cs1, Fc1ccc(-c2nc3ccc(Cl)cn3c2Cc2cccc(Cl)c2)cc1, Cc1cc(C(N)=O)nn1-c1c(Cl)cc(Cl)cc1Cl, Cc1ccc(NC(=O)COC(=O)CCNS(=O)(=O)c2c(Cl)cccc2Cl)cc1, CSc1nnnn1-c1ccc(Cl)cc1, Cc1noc(C)c1S(=O)(=O)N(Cc1ccccc1)C(C)C, Cc1cccc(-n2cnc3cc([N+](=O)[O-])ccc32)c1, Cc1ccc(S(=O)(=O)N2CCCCC2C(=O)N2CCN(c3ccccc3F)CC2)cc1 (stereo not given), COC(=O)c1cc(C(=O)c2c(C)cc3ccccn23)cc([N+](=O)[O-])c1, [O-][n+]1ccccc1/C=C/c1ccccc1, Fc1ccccc1C1CCN(Cc2nc(COc3ccccc3)no2)C1 (stereo not given), CC(=O)c1ccc(OCC(=O)Nc2ccc3c(c2)CCC3)cc1, Cc1ccc(Cc2c(-c3cccc(Br)c3)nc3ccc(C)cn23)cc1, COc1ccc(S(=O)(=O)N2CCOc3ccccc32)cc1, COc1ccc(-c2csc(NC(=O)c3ccccc3S(C)(=O)=O)n2)cc1, O=C(OCC(=O)N1CCOCC1)c1cccc(S(=O)(=O)N2CCCc3ccccc32)c1, O=C(CCC(=O)N1CCN(c2ccc(F)cc2)CC1)c1ccc(F)cc1, COc1ccc(C(=O)Nc2cccc3ccccc23)cc1, Cc1cc(-c2ccc(C)c(S(=O)(=O)NCC3CCN(Cc4ccccc4F)CC3)c2)on1, O=S(=O)(c1cnc(Cl)c(Cl)c1)N1CCc2ccccc21, O=C(COC(=O)c1ccccc1O)NCCC1=CCCCC1, C=CCN(c1ccccc1)S(=O)(=O)c1ccc(Cl)c(C(=O)OCC(=O)NCCCN2CCCC2=O)c1, CCN(C(=O)COC(=O)CCc1ccccc1)c1ccccc1
